Pf growth 48h: inhibits P. falciparum growth in the first generation, 48 h; Potency, µM (doses to about 28.7 µM), inactives show at the top dose activity change, negative = inhibition, usual class: inhibitors; P. falciparum luciferase growth in erythrocytes, 48 h; hit rate 5.9% among 310,000; AID 504832; further: potency means the concentration at half of the fitted maximal effect
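Luminescence readout; reporter = integrated firefly luciferase in P. falciparum. RBC culture at 2% hematocrit, 0.1% parasitemia final, 37 C/5% CO2; decreased signal taken as growth inhibition.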
Marburg entry inh: inhibitors of Marburg virus binding or cell entry. Potency, µM (highest dose often 37.8 µM), for the others: top-dose activity change, negative = inhibition, most hits filed as inhibitors. hit rate 1.8% among 300,000. Marburg virus pseudotyped entry inhibition, cell reporter; calls by dose curve; tested in HEK293 cells; further: potency means the concentration at half of the fitted maximal effect
LASV entry inh: inhibitors of Lassa virus binding or cell entry; Lassa virus pseudotype entry inhibition, cell reporter; Potency, µM (series often up to 37.9 µM), without a hit: at the top dose activity change, negative = inhibition, most hits filed as inhibitors; hit rate 1.2% among 300,000; AID 540256; calls by dose curve; tested in HEK293 cells; further: potency means the concentration at half of the fitted maximal effect; nearly all actives have a fitted effect of over 50% in size
HCV inh: inhibitors of hepatitis C virus infection. Potency, µM (top dose mostly 41.8 µM), for inactives: at the top dose activity change, negative = inhibition, usual class: inhibitors. Huh7.5.1 HCVcc-Cre infection, luciferase reporter, 44 h. AID 651820. hit rate 3.4% among 340,000; further: potency means the concentration at half of the fitted maximal effect
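Infectious HCVcc-Cre (~0.5 moi) was added to cells just after compound, with cells seeded 4 h earlier at 1,000 per well. Luciferase activity after 44 h culture reported infection; substrate was incubated 15 min at room temperature before reading.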
HCMV antiviral: inhibitors of human cytomegalovirus; activity change, negative = inhibition, % at 57.5 µM; hit rate 4.5% among 410,000; HFF cells, HCMV-luciferase reporter, 72 h; hits give low values; in the data active means activity change below about -60%; inconclusive means no clear call, values can overlap the other calls; inactive means above about -39%
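Two-dose cell screen: HFF monolayers treated with compounds and infected with luciferase-expressing HCMV at 1 PFU/cell, 72 h at 37C, then lysed for luciferase measurement.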
Pf growth 96h: P. falciparum growth inhibition at 96 hours; P. falciparum luciferase reporter growth, 96 h; Potency, µM (highest dose often 28.7 µM), inactives show at the top dose activity change, negative = inhibition, actives largely listed as inhibitors; hit rate 6.9% among 320,000; further: potency means the concentration at half of the fitted maximal effect
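Cell-based qHTS: luciferase-tagged P. falciparum in erythrocytes (2% hematocrit, 0.05% parasitemia final) incubated with compounds for 96 hours, 37 C, 5% CO2; luciferase detection reagent then added and luminescence measured.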
* hit, by the source's call; ? = inconclusive; / = no result shown; ! = not active in a repeat; [ ] = remark or other dose. The list is not random: actives were taken first. Their share in the collection is about 14%. Unless noted, the call rests on the fitted dose curve; in most records, active means well fitted inhibition curve with a large enough effect; inconclusive means small, poorly fitted or top-dose-only effect, or another doubt; inactive means no such curve, though single readings can be large or run the other way. On the % scale 0 is the no-effect control and ±100 the full control effect.

SMILES	Pf growth 48h	Marburg entry inh	LASV entry inh	HCV inh	HCMV antiviral	Pf growth 96h
COc1ccc(CCNC(=O)C2CC(=O)N(c3ccc(C)cc3)C2)cc1OC (stereo not drawn)	-4.6%	15.9%[46.1 µM]	-1.8%[46.1 µM]	5.7%	7.4	7.2%
CC(=O)Nc1ccc(C(=O)NNS(=O)(=O)c2ccc(C)cc2)cc1	-11.9%	-5.8%[46.1 µM]	-23.9%	6.9%	?	0.0%
CC(C)Cn1cnc2c1c(=O)n(CC(=O)N(C)C)c(=O)n2Cc1ccccc1	-19.2%	5.4%[46.1 µM]	/	18.8%	6.3	?
Cc1sc2ncnc(N3CCC(C(=O)Nc4nc(-c5cccs5)cs4)CC3)c2c1C	?	2.24µM*	3.7%	?	15.6	10.4µM*
O=C1/C(=C/c2ccccn2)COc2ccccc21	48.1%	?	?	19.6%	?	-4.0%
Nc1nonc1-n1nnc(C(=O)N/N=C/c2ccc(Br)cc2)c1CSC1=NCCS1	-10.7%	0.0%	?	?	?	?
Cc1sc2ncnc(N3CCN(S(=O)(=O)c4ccccc4)CC3)c2c1C	13.1µM*	-9.4%	-12.2%	11.2µM*	/	?
COc1ccccc1NS(=O)(=O)c1ccc(C)c(C(=O)NC2CCN(Cc3ccccc3)CC2)c1	10.4µM*	?	?	2.24µM*	-75.7*	?
COc1cc(C(=O)O/N=C2/C=C(C)C(=O)C=C2C)cc(OC)c1OC	1.5%	-6.1%[46.1 µM]	3.9%[46.1 µM]	2.1%	-33.3	9.3%
Cc1cccc(NC(=O)N2CCN(Cc3ccc(Cl)cc3)CC2)c1	12.9%	?	?	?	-62.9*	?
Cc1ccc(OCC(=O)N2CCN(c3nnc(-c4ccccc4)c4ccccc34)CC2)cc1	/	?	?	?	-83.3*	-38.5%
COC(=O)c1cc(O)cc(OC)c1Oc1cc(C)cc(O)c1C(=O)O	2.62µM*	/	/	14.4%	-105.7*	-3.9%
Cc1ccc2oc(=O)n(CCOc3ccccc3C)c2c1	2.62µM*	14.8%[46.1 µM]	1.7%[46.1 µM]	-20.4%	-27.2	8.6%
COc1ccc(CNC(=O)c2nc(S(=O)(=O)Cc3ccccc3)ncc2Cl)cc1	24.6%	-6.8%[46.1 µM]	?	?	-95.1*	43.6%
Cc1ccc2nc(C(C)(C)C)c(Cc3cccc(Cl)c3)n2c1	/	/	/	/	34.6	/
Cc1nc2ccc(C(=O)N/N=C/c3cc([N+](=O)[O-])ccc3O)cc2[nH]1	19.6%[5.75 µM]	/	/	3.0%	36.1	-22.9%
COc1ccc(C23CC4CC(CC(C4)C2)C3)cc1C(=O)NCCN(C)C	?	/	/	-5.8%	-70.0*	11.7µM*
O=C(NCC(O)c1ccccc1)c1ccc(Cl)c(S(=O)(=O)N2CCCC2)c1 (stereo not drawn)	9.28µM*	-32.9%	2.9%	?	/	?
COC(=O)CC1(C(=O)OC)Oc2ccc(Br)cc2C(=O)N1c1cc(Cl)c(Cl)cc1Cl (stereo not drawn)	?	/	/	?	-17.1	?
CC(=O)c1ccccc1Oc1cc(NN2CCCCC2)c([N+](=O)[O-])cc1[N+](=O)[O-]	-19.1%	/	/	?	-26.0	?
CC(CCc1ccco1)NC(=O)CSc1cc(=O)n(C)c2ccccc12 (stereo not drawn)	50.4%	-17.7%	0.0%	-6.2%	-24.0	4.15µM*
O=C(Cn1cnc2c(NCc3ccccc3)ncnc21)NCc1nc2ccccc2[nH]1	/	/	/	-8.1%	9.4	/
C=C1C(CCl)(CCl)C2(Cl)C(Cl)C(Cl)C1(Cl)C2(Cl)Cl (stereo not drawn)	1.9µM*	/	/	/	/	2.69µM*
Cc1ccc(/C=C2/NC(=O)N(Cc3ccccc3)C2=O)s1	10.4µM*	1.5%	?	-32.0%	56.8	?
CCN(CC)c1sc(S(=O)(=O)c2ccccc2)nc1S(=O)(=O)c1ccc(C)cc1	/	?	?	/	-73.3*	/
SMILES	Pf growth 48h	Marburg entry inh	LASV entry inh	HCV inh	HCMV antiviral	Pf growth 96h
O=C(Nc1ccc2nn(-c3ccccc3)nc2c1)c1ccc2c(c1)OCCO2	-28.9%	-19.7%[46.1 µM]	?	7.08µM*	?	-19.8%
CN1OC[C@@H]2CN(C(=O)CCc3ccccc3)[C@H](c3cccc(-c4ccccc4)c3)C[C@@H]21	/	/	/	1.5%[8.37 µM]	-6.8	/
CCN1C(=O)C=CC1=O	/	28.2µM*!	7.4%	/	/	/
O=C(NN=C1C[C@@H](O)[C@H](O)[C@H]2[C@@H]3C(=O)N(C[C@@H]4CCCO4)C(=O)[C@@H]3CC[C@@H]12)OCc1ccccc1	/	-4.7%[14.2 µM]	?	/	/	/
Cc1cc(-c2ccc(C)c(S(=O)(=O)N3CCOc4ccc(Cl)cc43)c2)on1	/	/	?	/	-39.7	/
CCCCCSc1cc(OC)c(CCN(C)C)cc1OC	?	?	?	?	-36.6	11.7µM*
CCOC(=O)c1ccccc1NC(=O)CCOc1ccccc1	/	/	20.0%[46.1 µM]	/	-17.9	/
C[C@H]1CN([C@@H](C)CO)C(=O)CCCn2nncc2CO[C@H]1CN(C)C(=O)c1ccc2ccn(C)c2c1	/	/	/	/	41.4	/
CCOC(=O)c1ccc2ncc(C(=O)OCC)c(NCCc3ccc(OC)c(OC)c3)c2c1	/	-9.4%[46.1 µM]	?	/	-12.1	/
Cc1cc(NC(=O)CCC(=O)N(Cc2ccco2)C2(C(=O)NC3CCCCC3)CCCCC2)no1	-24.7%	?	33.7%[46.1 µM]	?	-36.3	1.31µM*
CCN1CCN(S(=O)(=O)c2ccc(Cl)c(C(=O)N(CC)CC(=O)Nc3ccc(OC)cc3)c2)CC1	-12.5%	/	/	11.2%	-5.2	13.1µM*
COc1ccc(CC(=O)NC2CC(=O)N(c3ccc(C)c(C)c3)C2)cc1OC (stereo not drawn)	/	/	-4.6%[46.1 µM]	/	-6.7	/
Cc1cccc(CSCc2ccc(C(=O)NCCc3ccccc3)o2)c1	/	/	-21.8%[46.1 µM]	/	2.4	/
COC(=O)/C(=C\c1ccc([N+](=O)[O-])o1)NC(=O)c1ccccc1	/	-17.8%	-13.3%	?	-33.3	13.1µM*
CC(=O)N1CCN(c2ccc(NC(=O)c3ccc(N4CCCC4)c([N+](=O)[O-])c3)cc2Cl)CC1	11.7µM*	?	?	10µM*	-70.9*	?
CCN[C@H]1CN(CCCOC)S(=O)(=O)c2sc(S(N)(=O)=O)cc21	-29.9%	/	/	18.8%	-24.2	47.7%
Cc1cc(C)cc(NC(=O)CN2CCC(NC(=O)c3cccc(F)c3)CC2)c1	-17.4%	-22.3%	-2.8%	5.7%	49.6	2.4%
CS(=O)(=O)N1CCN=C1SCc1ccc([N+](=O)[O-])cc1	-18.2%	?	3.4%	7.4%	-65.3*	-20.4%

Source: PubChem BioAssay
